# Source: PubChem BioAssay (Sanford-Burnham Center for Chemical Genomics)
# CYP2C19 activ: human CYP2C19 activators, primary screen, biochemical, luminescence; activation factor at 5 µM; Cytochrome P450 2C19 (Homo sapiens), P33261; AID 1025, 2008; recombinant CYP2C19, luciferin-H EGE luminescence; hits give high values; 0 = fully inhibited enzyme, 1 = untreated enzyme; 96,000 tested, under 10 active;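 active = activation factor of at least 2 at 5 µM in the primary screen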;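 note: 0 = wells with 2.5 mM tranylcypromine and 1 = vehicle-only wells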
# CYP2C9 inhib: blockers of cytochrome P450 2C9 activity – biochemical, luminescence, ADME assay, primary screen | hit rate 20% among 96,000 | P11712 | inhibition, % at 5 µM | CYP2C9 Supersomes, luciferin-H conversion;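 active = blocking of liver enzyme CYP2C9 beyond about 50% at 5 µM, limit read from the data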
# Target sequence (P11712 whole entry, looked up): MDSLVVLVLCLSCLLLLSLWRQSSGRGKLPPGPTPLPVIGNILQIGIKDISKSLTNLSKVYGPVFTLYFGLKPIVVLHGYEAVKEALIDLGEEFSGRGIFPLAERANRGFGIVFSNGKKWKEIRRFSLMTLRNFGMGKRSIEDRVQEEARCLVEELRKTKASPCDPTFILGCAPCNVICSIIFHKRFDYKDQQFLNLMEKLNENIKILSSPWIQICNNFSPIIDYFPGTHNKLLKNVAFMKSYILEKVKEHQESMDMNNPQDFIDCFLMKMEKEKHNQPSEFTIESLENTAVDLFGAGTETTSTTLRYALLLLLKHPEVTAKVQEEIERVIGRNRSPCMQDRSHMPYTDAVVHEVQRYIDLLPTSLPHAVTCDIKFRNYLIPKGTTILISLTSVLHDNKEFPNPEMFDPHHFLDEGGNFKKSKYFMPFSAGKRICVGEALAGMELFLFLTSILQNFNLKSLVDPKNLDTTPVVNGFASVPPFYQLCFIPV
# CYP2C9 act: human CYP2C9 activators, primary screen, biochemical, luminescence | Cytochrome P450 2C9 (Homo sapiens), P11712 | recombinant CYP2C9, luciferin-H conversion; hits give high values; factor 1 = untreated enzyme, 0 = blocked | activation factor at 5 µM | hit rate 1.4% among 96,000 | AID 1024, 2008;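 active = activation factor of 2 or more for CYP2C9 at a 5 µM dose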;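 note: 0 = sulfaphenazole-blocked wells and 1 = vehicle-only wells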
# CYP2C19 inhib: blockers of cytochrome P450 2C19 activity – biochemical, luminescence, ADME assay, primary screen | CYP2C19 Supersomes, luciferin-H EGE luminescence, 30 min | hit rate 21% among 96,000 | P33261 | inhibition, % at 5 µM;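 active = CYP2C19 inhibition above a set limit at 5 µM in the primary screen, cut at about 50% in these data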;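 note: plate controls were negative control wells for no effect and 2.5 mM tranylcypromine positive control for full effect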
# Starred values were filed as active, the others as inactive. Rows were chosen to be rich in hits. Some 31% of all compounds tested hit in one or more screens of this group.
SMILES,CYP2C19 activ,CYP2C9 inhib,CYP2C9 act,CYP2C19 inhib
Cc1ccc(S(=O)(=O)NC(CC(=O)O)c2ccccc2)cc1 (stereo not given),1.1,10.3,0.9,-9.1
Cc1ccc(OC(=O)c2oc3ccc(F)cc3c2C)c(C)c1,0.7,-0.1,1,29.9
Cc1c(O)ccc(-c2[nH]ncc2-c2nc3ccccc3s2)c1O,0.1,68.7*,0.3,86.8*
Cn1c(C(=O)N2CCN(C(=O)c3ccco3)CC2)cc2c(=O)n3ccccc3nc21,0.6,6.4,0.9,39.9
CC(C)C(=O)Nc1cccc(-c2cn3ccsc3n2)c1,1,7.4,0.9,-2.9
O=C(CSC1=NCCS1)NC1CCCCC1,1,-4.1,1,-3.9
CCN(CC)CC(=O)c1c[nH]c2ccccc12,1,-5.9,1.1,-4.9
CCOC(=O)Cn1nnnc1CN(Cc1ccc(OC)cc1)Cc1cc2cc(CC)ccc2[nH]c1=O,0,95.2*,0,97.1*
CCCC(=O)Nc1ccc(-c2nc3cc(C)c(C)cc3o2)cc1,0.9,-8.3,1.1,9.0
CCc1ccccc1NC(=O)Cn1nc(C(F)(F)F)cc1C1CC1,0.2,5.0,0.9,83.0*
O=C1c2[nH]nc(-c3ccccc3O)c2C(c2ccc(F)cc2)N1Cc1ccco1 (stereo not given),0.2,97.2*,0,84.3*
CC(C)Sc1nc2sc3c(c2c2nnc(SCC(=O)NCc4ccco4)n12)CCCC3,0.2,93.7*,0.1,77.4*
CCNC(=S)N/N=C/c1ccc(OCCOc2ccccc2C)cc1,1,-1.0,1,1.5
CN(C)c1nc2ccc(OCCN3CCCCC3)cc2s1,1,7.8,0.9,4.3
Cc1cc2ccccc2nc1SCC(=O)N1CCCC1,0.7,-21.6,1.2,33.1
CC(=O)N1N=C(c2cccc([N+](=O)[O-])c2)OC1c1ccccc1Cl (stereo not given),0.4,85.5*,0.1,62.5*
COC(=O)C1=C2SC(C)C(=O)N2C(N)=C(C#N)C1c1cc(OC)c(OC)c(OC)c1 (stereo not given),0.9,24.1,0.8,11.6
Cc1ccc(-c2cc(C(=O)N3CCN(c4ncccn4)CC3)c3ccccc3n2)cc1,0.1,98.3*,0,93.7*
N#CC(C(=O)NCc1ccco1)c1nc2ccccc2nc1N1CCOCC1 (stereo not given),0.2,88.5*,0.1,79.4*
CCOc1ccc(NC(=O)COC(=O)CCCc2c[nH]c3ccccc23)cc1,0.8,46.4,0.5,23.0
CCCCNC(=O)Cn1c2c(c(-c3ccccc3Cl)cc1=O)CCC2,0.4,78.5*,0.2,61.0*
CC(=O)c1ccc(NC(=S)N2C(C)CCCC2C)cc1 (stereo not given),1.1,-4.6,1,-10.6
COc1cccc(OC)c1Oc1ccc(C(F)(F)F)cn1,0.3,10.9,0.9,65.7*
CCOC(=O)C(C(=O)OCC)C(C(=O)OCC)N1CCOCC1 (stereo not given),1,52.9*,0.5,-2.6
C=CCn1c(C)cc(C(=O)COc2nncc3ccccc23)c1C,0.4,-103.0,2*,61.1*
SMILES,CYP2C19 activ,CYP2C9 inhib,CYP2C9 act,CYP2C19 inhib
CC(C)C(C)(C#N)NC(=O)CSc1ncnc2sc(-c3ccccc3)cc12 (stereo not given),0,83.2*,0.2,96.4*
O=C(NCCc1ccccc1)c1ccc(Br)o1,0.5,0.6,1,50.8*
Cc1cc(NCCCN2CCOCC2)n2c(nc3ccccc32)c1C#N,0.5,40.4,0.6,50.7*
Cc1cc(OCC[N+]2(C)CCCCC2)nc2ccccc12,1,1.2,1,4.5
Cc1cccc[n+]1CC(=O)Nc1ccc([N+](=O)[O-])cc1Cl,1.1,-23.2,1.2,-10.6
CC1CCN(C(=S)NCCc2ccccc2)CC1,0.3,39.1,0.6,73.1*
Cc1c(C(=O)N2CCN(c3ccccn3)CC2)sc2ncnc(N3CCOCC3)c12,0.8,57.5*,0.4,18.7
CCN(CC)S(=O)(=O)c1cccc(-c2nnc(SCC(=O)NC3CCCCCC3)n2N)c1,0.4,59.8*,0.4,57.3*
COc1ccc(OC)c(NC(=O)c2nnn(CCc3ccccc3)c2N)c1,1.1,14.6,0.9,-5.4
Cc1ccc([N+](=O)[O-])cc1NC(=O)c1ccc(C(C)(C)C)cc1,0.8,-45.6,1.5,16.9
COc1ccc(CCNc2cc(-c3ccccc3)nc3ncnn23)cc1,0.6,56.0*,0.4,36.4
CCN(CC(=O)NCCc1ccc(S(N)(=O)=O)cc1)Cc1nc2cc(OC)c(OC)cc2c(=O)[nH]1,1,-19.1,1.2,-1.0
O=C1C2C(C(=O)N1/N=C/c1ccco1)C1C=CC2C12CC2 (stereo not given),0,7.1,0.9,99.1*
Cc1ccc(-n2c(-c3ccc(Br)cc3)c[n+]3c2CCc2ccc4cccnc4c2-3)cc1,0.9,-21.6,1.2,8.4
Cc1ccc(CSC2=NCCN2C(=O)C2CC2)cc1,0.1,19.4,0.8,92.4*
Fc1ccccc1NC(=S)NN(Cc1ccccc1)c1ccccc1,0,82.3*,0.2,95.4*
CCOC(=O)Cc1cc(=O)n2[nH]c(C)c(-c3ccc(Cl)cc3)c2n1,1,50.2*,0.5,4.3
COc1ccc(-c2nnc(SCc3ccccc3F)o2)cc1,0.7,5.1,0.9,30.0
O=C(NCc1cccs1)C1CCCN(S(=O)(=O)c2ccc3c(c2)OCO3)C1 (stereo not given),0.9,-110.4,2.1*,13.5
COc1ccccc1N1CCN(C(=O)CCCCn2c(=O)[nH]c3ccsc3c2=O)CC1,0.5,31.1,0.7,47.8
CN(CC(=O)Nc1ccncc1)S(=O)(=O)c1ccccc1,0,62.7*,0.4,97.6*
COc1ccc(/C(N)=N/OC(=O)Cc2ccccc2OC)cc1,1,-14.1,1.1,-1.1
Cc1ccc2c(CN3C(=O)NC4(CCCCC4)C3=O)cc(=O)oc2c1C,0.7,-26.7,1.3,32.0
CC1(C)NC(=O)N(CC(=O)O)C1=O,0.9,-10.1,1.1,7.3
COc1ccc(C(C(=O)NC2CCCC2)N(Cc2ccccc2)C(=O)c2nsc(Cl)c2Cl)cc1 (stereo not given),0.4,63.9*,0.4,61.0*
